# Experimental data as given in PubChem BioAssay (NCATS).
# Inconclusive results are not listed. Values without a mark were called inactive. The call rests on the fitted dose curve; in most records, active means well fitted cell-killing curve with a large enough effect; inconclusive means small, poorly fitted or top-dose-only effect; inactive means flat fitted curve, though single readings scatter.
# Test: HepG2 cells viability qHTS for Zika virus inhibitors (AID 1347168)
# Conditions: Zika counter-screen; series mostly up to 45.9 µM; activity change, negative = cytotoxicity: at the top concentration
# From the text: Avindra Nath, Ph.D., National Institute of Neurological Disorders and Stroke (NINDS), Bethesda, MD
# Radhakrishnan Padmanabhan, Ph.D., Georgetown University (GU), Washington D.C.
# Zika Virus causes congenital defects, including microcephaly and is associated with Guillain-Barre syndrome, eningoencephalitis and myelitis in infected adult. […] Using a target-based approach, we hope to establish a screening paradigm to uncover novel, cell-active NS2B-NS3 protease (Zika Virus) specific inhibitors from NCATS' collection of small molecules using qHTS.
# Four assay panel was created to identify potential Zika Virus inhibitors. Namely, (1) GU unlinked NS2B-NS3 AMC tagged protease qHTS, (2) GU unlinked NS2B-NS3 Rhodamine tagged protease qHTS, (3) NINDS linked NS2B-NS3 AMC tagged protease qHTS, (4) NINDS linked NS2B-NS3 Rhodamine tagged protease qHTS. Identified inhibitors were screened against the Vero and HepG2 cell viability assays using CellTiter Glo to exclude cytotoxic compounds.
# Early Translation Branch (ETB)
# National Center for Advancing Translational Sciences (NCATS), Rockville, MD
# National Institute of Health (NIH), Bethesda, Maryland
# Vero and HepG2 Cell Viability Assay:
# Vero and HepG2 cell cytotoxicity were determined using a luminescent readout with CellTiter Glo reagent (Promega, Madison, WI), which is based on measuring the ATP content within cells. Briefly, 4 microL of Vero or HepG2 cells at 2.5 x 10^5 cells/mL in DMEM containing 4% FBS were dispensed into 1536-well solid bottom tissue treated white plate using a Multidrop Combi dispenser (Thermo Scientific). Plates were incubated at 37 degrees C, 95% humidity, and 5% CO2 overnight to allow for cell attachment. Compounds were dissolved in DMSO at different concentrations and transferred via pintool (Wako Automation), for a final concentration of 0.029 µM - 57 microM. Plates were again incubated for 24 to 48 hours, followed by a 2 microL addition of CellTiter Glo. Finally, plates were incubated for 30 minutes at 37 degrees C and 5% CO2 before being read on a ViewLux (Perkin Elmer) for luminescence.
# On the % scale 0 is the no-effect control and ±100 the full control effect.
row,SMILES,"activity change, negative = cytotoxicity"
1,CCc1ccc2c(-c3cccc(Cl)c3)nc(=O)n(CC)c2n1,-5.81%
2,CCCc1c(OCCCOc2ccc(OCC(=O)O)cc2)ccc(C(C)=O)c1O,5.51%
3,CNC(=O)c1cc2c(cn1)[nH]c1ccccc12,-6.31%
4,COc1ccccc1N1CCN(CCCNc2c(C)c(=O)n(C)c(=O)n2C)CC1,-0.668%
5,Cn1c(=O)c2[nH]c(-c3ccc(S(=O)(=O)O)cc3)nc2n(C)c1=O,-1.4%
6,C=CCN1CCc2c(cc(O)c(O)c2Br)[C@@H](c2ccccc2)C1,-21.3%
7,COc1cc(/C=C(\C#N)C(=O)Nc2nnc(C(F)(F)F)s2)ccc1OCc1ccc(C(F)(F)F)cc1C(F)(F)F,-10.3%
8,CCCC[C@@]1(C2CCCC2)Cc2cc(OCC(=O)O)c(Cl)c(Cl)c2C1=O,-5.02%
9,COc1cc2c(CCNC(C)=O)c[nH]c2cc1O,-5.21%
10,O=C1NC(=O)c2cc(Nc3ccccc3)c(Nc3ccccc3)cc21,-14.1%
11,Nc1ccc(-c2ccc3ccccc3n2)cc1,-0.901%
12,Cc1cccc(C(=O)NCN2CCN(c3ccccc3C#N)CC2)c1,-0.209%
13,O=C(O)c1ccccc1Nc1cccc(OCc2ccc3ccccc3n2)c1,15.3%
14,C/C(=C\c1ccc(C(=O)O)cc1)c1ccc2c(c1)C(C)(C)CCC2(C)C,11.4%
15,Nc1nc2ccc(Cl)cc2c2nc(-c3ccco3)nn12,19.8%
16,O=c1[nH]c(=S)[nH]c(-c2ccccc2)c1Cc1c(O)ccc2ccccc12,-9.37%
17,Cn1cc(C(F)(F)F)nc1-c1ccc(OCC(O)CNCCOc2ccc(O)c(C(N)=O)c2)cc1 (configuration not stated),-17.5%
